Whole data set: some 25,000 sequences, median “ln(normalized median fluorescence intensity)” near 6.7, cut for the highest 2% near 10. The sample as a whole holds a higher share of the highest values than the screen did.

We go through 44 sequences from the supplement of paper PMC11417369.

For this assay, the system named is PfHDP1 homeodomain (GST-tagged). Nature of the assay: gcPBM binding intensity (ln(normalized median fluorescence intensity)); higher = stronger DNA binding. Put shortly: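 DNA-binding domains from P. falciparum, fused to GST and produced in E. coli, were put on an Agilent 4 × 180k double-stranded probe array for 1 h in 1× PBS holding 1% milk, 0.2 mg/ml BSA, 0.5% salmon testes DNA and 0.03% Triton X-100. Probes were primer-extended, 36 bp long and drawn from intergenic genomic regions, with negative controls included. After Alexa488 anti-GST antibody detection and a 488 nm scan, binding intensity was set as the highest Masliner-normalised natural-log median intensity across replicate spots of either probe orientation.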
Consider “ATAATATAAATATACACACACACATATATATATATA [CACACA_site2905]”, for which the “gcPBM binding intensity (ln)” value came out at 9.28. Next, “ATAATAAAATAAATCACACATAATATAATGTAATAT [CACACA_site6144]”: 6.49. The figure for “ATATATACATATAAATGTACATAATTATTATGCACA [XGTACX_site1261]” is 9.09; for ATAATATCTTTATGTGTGCACATATATATATATATA it is 10.5; for “AATAAATAAAAAATTACACACATATTTATAAATATA [CACACA_site7584]” it is 6.4. The figure for “TTCTTTGTAGTATATTAACACACAACTGTTTATAAT [CACACA_site9305]” is 6.67. Turning to “AATTAGACATAATATACACACATATATTATATATAT [CACACA_site2691]”, the “gcPBM binding intensity (ln)” value is 6.91.

“TAGCTTATAAGATATGCACACACAACACTTACAAAA [CACACA_site8174]”: the “gcPBM binding intensity (ln)” value came to 9.5. The figure for “GGAGGTTGTTATAAAAGTACAAAAAGTTGCAATTTT [XGTACX_site7351]” is 10.7. Next, “TGCTGTATATTTTTCTGTACACATTTATATATTCCA [XGTACX_site6244]”: 6.65; “TATTTTCATTTGCGCGCACACAATAATAATTTTTGG [CACACA_site3525]”: 8.28. Next, “AAAAATATATATATATATATATATATATTATTTTTT [TGCATGCA_negctrl_site378]”: 7.

As for “TATTTAAATGGATGCACACATGCATTAAATAAAATA [CACACA_site3433]”, the “gcPBM binding intensity (ln)” value was determined as 8.59. In the case of “TTAAGATATGTATATCGTACATGACATTAAAAATTT [XGTACX_site3352]”, the “gcPBM binding intensity (ln)” value worked out at 6.02. As for “ATTATGCACCAACACACACACACACTCCTAAAAAAT [CACACA_site8822]”, the “gcPBM binding intensity (ln)” value worked out at 11.7. Next, “TCCTTTCAACCATATATAATGACATGTACTCAAAAA [GTGCAC_negctrl_site417]”: 6.77; “AGCTCTTGTCATTTTGCACACACACCCGTATAGGTT [CACACA_site3056]”: 10.3. On to “TTAGGAAGCTCACAAAATAAAGTGAAAAGAAGAAAA [XGTACX_negctrl_site572]”, for which the “gcPBM binding intensity (ln)” value amounted to 6.45. The figure for “TATATATATATGTGCACACCAATTGTATGTAATATA [CACACA_site3889]” is 10.6; for “CAAAATATTTTTATAACACACATATATATAATGTGC [CACACA_site4767]” it is 6.52; for “ATATATATATATATATGTACATATTATTAATAATAT [XGTACX_site6667]” it is 9.32. Next, “TTTTTATGTGTATATTATTACATTTACATCTTTAAC [CACACA_negctrl_site1676]”: 6.64; “AACATGCAAACATGCACACAGAAAAAAAAAATATAT [CACACA_site1565]”: 9.37; “GCTAAACAATAGTTTGCACACAATTTAAATATATAT [CACACA_site193]”: 10.3. Turning to “TCGTACTTGTATTATGCACACATATAATTAAACATA [CACACA_site9089]”, the “gcPBM binding intensity (ln)” value worked out at 10.5. Next, “AGCTCTTGTCATTTTGCACACACACCGGTATAGGTT [CACACA_site5654]”: 10.4; “TAATAATATATTTGTAGTACACAATTTTTTATAACT [XGTACX_site3951]”: 6.34; “ATGCTTTTATGCACACGTACAAAAATATTATATAAT [XGTACX_site5589]”: 10.9. As to “ACATCATAAAATTTATGTACACATTTTTAATTATAC [XGTACX_site7759]”, the “gcPBM binding intensity (ln)” value was 6.51. Next, “TCTACTATTATATATTGTACAAATGATACTTATATT [XGTACX_site1819]”: 6.61. The figure for “TTTTTTATTTTGTGCACACACATAAAAATATATATA [CACACA_site761]” is 11.4; for “TATATATTAAACTTTGCACACATAATTTAACTACAA [CACACA_site3440]” it is 10.7.

Regarding “AAATACATACATTAATGTACAAATAGAAACACTCTT [XGTACX_site1512]”, the “gcPBM binding intensity (ln)” value is 6.85.

“AAAAAAAAATCAAAATGTACTTATTTTTATAATAAT [XGTACX_site4712]”: the “gcPBM binding intensity (ln)” value is 6.31. The figure for “TTCCCAACATGATATTGTACATTTAATTATAATTAA [XGTACX_site7029]” is 7.08; for “ACTGAAAAAAGAAATACACACATTCTGGATCAGATA [CACACA_site7760]” it is 6.39. Next, “CAGAATAATTTTATCGGTACACACTGTATGCATAAT [XGTACX_site736]”: 6.88; “AATTCGTACCTCATTTGTACATATATATATATATAT [XGTACX_site5513]”: 9.34. The figure for “TGAAATTTGTTATATGCATGTAAAATATTACGACGA [TGCATGCA_site201]” is 6.59; for “TGTTAATAAAGGTGTACACAAAATAAAAAAAATTAT [CACACA_site4288]” it is 7.2.

On to “AAAAAATATACATATACACACATATGTATATATAAT [CACACA_site8676]”, for which the “gcPBM binding intensity (ln)” value amounted to 6.34. For the sequence “AATATTTATGGGTGCACACAAACATACAGATATATA [CACACA_site5810]”, the “gcPBM binding intensity (ln)” value was 10.3. Take “ATATTTATATATTGCACACAAAAAAAAAAAAAAATC [CACACA_site1629]”: the “gcPBM binding intensity (ln)” value is 10.4. On to “TTCTGTATAATATAAAAACAAAAATTAAATTAAAAC [CACACA_negctrl_site81]”, for which the “gcPBM binding intensity (ln)” value turned out to be 6.43.
